Screening results (PubChem BioAssay)
NCOA1 inh: human NCOA1 inhibition | Q15788 | HEK293 GAL4-SRC1 luciferase reporter, luminescence | inhibition, % at 3.6 µM | 0.12% of 360,000 active;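 active = inhibition above the campaign mean plus 3 SD, with each screening campaign given its own cutoff, cut at about 60% in these data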;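 also: 0% = DMSO treated cells and 100% = gossypol at 36 µM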
SRC3 inh: inhibitors of human steroid receptor coactivator 3 (SRC3). Q9Y6Q9. inhibition, % at 3.6 µM. 0.17% of 360,000 active. AID 588352. HEK293 GAL4-SRC3 luciferase reporter, luminescence;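 active = inhibition above a per-campaign cutoff, the mean of all compounds plus 3 SD, cut at about 60% in these data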;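 also: 0% = DMSO-treated cells and 100% = gossypol-treated cells at 36 µM; higher means less SRC3-driven luciferase light from the GAL4 reporter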
LRH-1 inv ag: inverse agonists of human LRH-1 (NR5A2). 0.13% of 360,000 active. HEK293T StAR-luciferase reporter, LRH-1 transfected, 24 h. inhibition, % at 3.6 µM. O00482;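 active = inhibition above the mean inhibition of all tested compounds plus 3 SD, cut at about 73% in these data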;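 also: 0% = DMSO wells and 100% = reporter-only cells lacking LRH-1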
NCOA2 inhibitor: inhibits human steroid receptor coactivator 2. HEK293 GAL4-SRC2 luciferase reporter, luminescence. inhibition, % at 9 µM. 0.17% of 370,000 active;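 active = inhibition above the mean inhibition of all tested compounds plus 3 SD, set per campaign, cut at about 52% in these data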;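 also: 0% = DMSO treated cells and 100% = cells given Gossypol at 36 µM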
GalR3 antagonist: blocks the human galanin receptor 3; O60755; HEK293 GalR3-CNG cAMP membrane potential fluorescence; galR3 body fused to GalR1 C-terminus; inhibition, % at 3 µM; 0.44% of 360,000 active; AID 651719;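 active = inhibition above the screen-wide average plus 3 SD, cut at about 13% in these data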;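 also: forskolin and galanin both at EC90 stimulate the cells; cAMP rise reported by CNG channel membrane potential dye signal; 0% = forskolin plus galanin with DMSO and 100% = forskolin alone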
NR2F2 inh: NR2F2 (human) inhibition, primary screen | P24468 | HEK293T NGFI-A luciferase reporter, luminescence | inhibition, % at 8.6 µM | 0.7% of 370,000 active | AID 686940;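 active = inhibition above a per-plate cutoff, mean inhibition of test wells between control levels plus 3 SD, cut at about 38% in these data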;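 also: cells cotransfected with COUP-TFII expression vector driving the NGFI-A reporter; 0% = median of COUP-TF2 test wells and 100% = reporter-only cells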
GalR3 conf: GalR3 (human) antagonism, confirmation; shares compounds with GalR3 antagonist; HEK293 GalR3 CNG cAMP biosensor, membrane potential fluorescence; galR3 fused to GalR1 carboxy tail; challenged with forskolin and galanin at EC90; inhibition, % at 3 µM; 59% of 1,600 active; AID 652245;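 active = inhibition above the primary screen's cutoff, the mean inhibition of all screened compounds plus 3 SD, cut at about 13% in these data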;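 also: 0% = forskolin plus galanin and 100% = forskolin alone with DMSO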
HEK-CNG parental: parental cell agonism counter-screen for GalR3 antagonists; shares compounds with GalR3 antagonist; HEK293-CNG parental cells, cAMP membrane potential fluorescence; normalised: DMSO wells 0%, forskolin wells 100%; activation, % at 3 µM; 10% of 1,600 active; AID 652268; in the data active = activation above about 1.3%
VP16 Luc counter: counter-screen for COUP-TFII antagonists: inhibitors of VP16 | shares compounds with NR2F2 inh | HEK293 Gal4-VP16 luciferase reporter, luminescence | inhibition, % at 8.5 µM | 25% of 2,500 active | AID 687007; in the data active = inhibition above about 13%
NR2F2 inh conf: confirmation of human COUP-TFII (NR2F2) inhibitors | shares compounds with NR2F2 inh | AID 687008 | 45% of 2,500 active | inhibition, % at 8.5 µM | HEK293 NGFI-A luciferase reporter, luminescence;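 active = mean inhibition over three repeats above a set limit taken from the earlier primary screen, cut at about 38% in these data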;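 also: 100% = cells given the luciferase reporter alone without the COUP-TF2 vector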
* = called active by the depositor. Compounds with a hit are over-represented: about 1.1% of the library has one in this group of screens.

What do the screens show for `COc1cc(NC(=O)COC(=O)C2CC2)c(C)cc1[N+](=O)[O-]`?
NCOA1 inh: -9.5; SRC3 inh: 9.4; LRH-1 inv ag: 20.7; NCOA2 inhibitor: -27.9; GalR3 antagonist: -8.5; NR2F2 inh: -10.4

Results for COc1ccc(NC(=O)/C=C/c2cc(Br)ccc2OC)cc1 ?
NCOA1 inh: 3.3; SRC3 inh: 2.9; LRH-1 inv ag: 0.0; NCOA2 inhibitor: 13.6; GalR3 antagonist: -3.2; NR2F2 inh: -4.3

Results for Cn1nnnc1SCc1nc2scc(-c3ccccc3)c2c(=O)[nH]1 ?
NCOA1 inh: 3.9; SRC3 inh: -5.9; LRH-1 inv ag: -9.7; NCOA2 inhibitor: 5.8; GalR3 antagonist: -1.2; NR2F2 inh: -11.0

Results for O=C(NNc1ccccc1[N+](=O)[O-])Nc1ccc(Cl)c(Cl)c1 ?
NCOA1 inh: 1.9; SRC3 inh: 20.4; LRH-1 inv ag: -1.7; NCOA2 inhibitor: -1.0; GalR3 antagonist: 0.2; NR2F2 inh: 3.2

Results for CN(C)S(=O)(=O)Oc1cccc(C(=O)Nc2ccc(Cl)cc2)c1 ?
NCOA1 inh: -40.3; SRC3 inh: -36.5; LRH-1 inv ag: -86.2; NCOA2 inhibitor: -30.8; GalR3 antagonist: 27.7*; NR2F2 inh: 44.8*; GalR3 conf: 51.2*; HEK-CNG parental: -0.6; VP16 Luc counter: -187.4; NR2F2 inh conf: -12.2

What do the screens show for `O=C(NCCc1cn2ccccc2n1)c1ccccc1F`?
NCOA1 inh: -18.4; SRC3 inh: -10.2; LRH-1 inv ag: 2.1; NCOA2 inhibitor: -3.1; GalR3 antagonist: -5.2; NR2F2 inh: -0.6

What do the screens show for `CCOC(=O)N1CCN(S(=O)(=O)c2cc(OCC(=O)NC3CCCCC3)c(C)cc2Cl)CC1`?
NCOA1 inh: -4.6; SRC3 inh: 17.0; LRH-1 inv ag: 3.7; NCOA2 inhibitor: 8.2; GalR3 antagonist: -3.4; NR2F2 inh: 14.8

How did O=C(COc1ccc(C(=O)c2ccccc2)cc1)Nc1cccnc1 do in these assays?
NCOA1 inh: -1.4; SRC3 inh: 3.8; LRH-1 inv ag: 38.2; NCOA2 inhibitor: 19.2; GalR3 antagonist: 97.4*; NR2F2 inh: 65.5*; GalR3 conf: 108.1*; HEK-CNG parental: -0.4; VP16 Luc counter: 5.7; NR2F2 inh conf: 60.2*

Results for Cc1ccc(S(=O)(=O)NCc2ccncc2)cc1C ?
NCOA1 inh: -5.1; SRC3 inh: 18.9; LRH-1 inv ag: 29.7; NCOA2 inhibitor: 8.0; GalR3 antagonist: 87.8*; NR2F2 inh: 60.1*; GalR3 conf: 104.9*; HEK-CNG parental: -0.5; VP16 Luc counter: 14.8*; NR2F2 inh conf: 57.0*

How did CCCCNc1ccc2c(c1)OC[C@H](Cc1ccccc1)NS2(=O)=O do in these assays?
NCOA2 inhibitor: -53.1; GalR3 antagonist: -6.3; NR2F2 inh: -15.9

What do the screens show for `Nc1cc(-c2ccc(Br)cc2)nn1Cc1ccccc1`?
NCOA1 inh: -19.1; SRC3 inh: -17.6; LRH-1 inv ag: 13.3; NCOA2 inhibitor: 19.5; GalR3 antagonist: 60.5*; NR2F2 inh: 37.4*; GalR3 conf: 103.3*; HEK-CNG parental: -1.5; VP16 Luc counter: -67.0; NR2F2 inh conf: 10.3

What do the screens show for `COc1ccc(CC(=O)Nc2ccc(-c3cn4cccc(C)c4n3)cc2)cc1OC`?
NCOA1 inh: 6.0; SRC3 inh: -0.7; LRH-1 inv ag: 4.4; NCOA2 inhibitor: -0.1; GalR3 antagonist: -6.2; NR2F2 inh: -5.2

How did CCOc1cc(S(=O)(=O)NCc2ccncc2)ccc1Cl do in these assays?
NCOA1 inh: 18.2; SRC3 inh: 18.8; LRH-1 inv ag: 44.2; NCOA2 inhibitor: 0.7; GalR3 antagonist: 102.2*; NR2F2 inh: 74.5*; GalR3 conf: 126.0*; HEK-CNG parental: -0.5; VP16 Luc counter: 10.0; NR2F2 inh conf: 63.0*

Results for O=C(Nc1nc2cc3c(cc2s1)OCO3)C1=COCCO1 ?
NCOA1 inh: 8.7; SRC3 inh: 18.7; LRH-1 inv ag: -65.0; NCOA2 inhibitor: 44.1; NR2F2 inh: 54.3*; VP16 Luc counter: -27.3; NR2F2 inh conf: 7.4

How did Cc1sc2ncnc(NC3CCN(Cc4ccccc4)CC3)c2c1C do in these assays?
NCOA1 inh: 27.0; SRC3 inh: 30.2; LRH-1 inv ag: 37.2; NCOA2 inhibitor: 34.8; GalR3 antagonist: 83.0*; NR2F2 inh: 56.4*; GalR3 conf: 102.4*; HEK-CNG parental: 1.2*; VP16 Luc counter: 4.8; NR2F2 inh conf: 52.4*

How did COc1cccc(CN(C)C(=O)c2cc(COc3ccc4ncccc4c3)on2)c1 do in these assays?
NCOA1 inh: 6.5; SRC3 inh: 27.8; LRH-1 inv ag: 35.4; NCOA2 inhibitor: 5.6; GalR3 antagonist: 87.7*; NR2F2 inh: 72.7*; GalR3 conf: 98.8*; HEK-CNG parental: -0.1; VP16 Luc counter: -2.1; NR2F2 inh conf: 55.5*

How did FC(F)(F)c1cnc(N2CCCN(C(=S)Nc3ccccc3)CC2)c(Cl)c1 do in these assays?
NCOA1 inh: 8.1; SRC3 inh: 25.3; LRH-1 inv ag: 5.9; NCOA2 inhibitor: -3.4; GalR3 antagonist: 40.1*; NR2F2 inh: 39.4*; GalR3 conf: 79.8*; HEK-CNG parental: -0.5; VP16 Luc counter: -6.8; NR2F2 inh conf: 24.6

What do the screens show for `O=C(Nc1ccc(Cl)cc1)c1ccc(CN2CCc3ccccc3C2)cc1`?
NCOA1 inh: -21.2; SRC3 inh: -23.0; LRH-1 inv ag: 9.6; NCOA2 inhibitor: -15.7; GalR3 antagonist: 107.5*; NR2F2 inh: 41.4*; GalR3 conf: 102.2*; HEK-CNG parental: -0.5; VP16 Luc counter: -108.8; NR2F2 inh conf: 11.8
